Source: PubChem (National Center for Advancing Translational Sciences (NCATS))
Tau ThT inhib = inhibitors of human tau fibril formation, thioflavin T binding; 270,000 tested, 2.1% active; Potency, µM (titrated, usually from 57.4 µM), inactives show at the top dose activity, negative = inhibition, most hits filed as inhibitors; recombinant tau K18 P301L, heparin-induced fibrillization, ThT fluorescence; P10636; further: potency means the concentration at half of the fitted maximal effect; nearly all actives have a fitted effect of over 55% in size
Target sequence (P10636 561-689 P618L limits assumed): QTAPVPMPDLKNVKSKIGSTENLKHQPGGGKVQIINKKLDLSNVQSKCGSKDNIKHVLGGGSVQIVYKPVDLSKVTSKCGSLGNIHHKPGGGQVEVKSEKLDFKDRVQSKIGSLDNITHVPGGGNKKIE
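Tau K18 P301L fragment (15 uM unlabeled plus 0.24 uM Alexa 594-labeled) in 100 mM sodium acetate pH 7 with compound, fibrillization induced by 20 uM heparin for 6 hr at 37 C. Thioflavin T (30 uM) added, fluorescence read after 1 hr (ex 450, em 510 nm).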
Tau FP inhib = inhibitors of human tau fibril formation | 280,000 tested, 0.39% active | AID 1468 | K18 P301L tau heparin fibrillization, Alexa594 FP, 6 h | P10636 | Potency, µM (series often up to 57.7 µM), for inactives: at the highest dose activity, negative = inhibition, hits mostly inhibitors; further: potency means the concentration at half of the fitted maximal effect; nearly all actives have a fitted effect of over 55% in size
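Read-out: fluorescence polarization of Alexa 594-labeled tau (0.24 uM), 555 nm excitation, 632 nm emission. Mixtures held 15 uM unlabeled K18 P301L, compound and 20 uM heparin, pH 7 acetate buffer, incubated 6 hr at 37 C.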
Coupling enz = counter-screen for Giardia aldolase inhibitors: coupling enzyme system. coupling enzyme system counterscreen, AmpLite Red fluorescence. activity change, negative = inhibition, % at 58.2 µM, hits read low. 290,000 tested, 0.67% active; in the data active means activity change below about -30%
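Final compound at 57.5 uM, incubated 10 min at RT with coupling enzyme reagent (glyceraldehyde-3-phosphate), then 20 min with substrate and AmpLite Red detection. Fluorescence read at 525/598 nm; tests interference with the coupling assay, not aldolase inhibition.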
Sfp inh = blocks B. subtilis Sfp PPTase activity; Q9F4F7; Biochemical Sfp PPTase activity, qHTS; Potency, µM, inactives show largest response in the series, negative = inhibition, usual class: inhibitors; 310,000 tested, 3.5% active; AID 1490;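 further: the enzyme is Sfp with the accession as filed and its product quenches rhodamine fluorescence; potency means the concentration at half of the fitted maximal effect; 0% = enzyme reaction without inhibitor and -100% = no enzyme wells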
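Fluorescence-quenching assay with 15 nM Sfp, 5 uM rhodamine-CoA and 12.5 uM BHQ-2-labelled ybbR peptide in pH 7.6 Hepes/MgCl2 buffer. Enzyme was pre-incubated with compound for 15 min at room temperature. Rate was taken from the 30-min fluorescence change (525/598 nm).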
Tau fluor cs = counter-screen for tau fibril formation inhibitors. tau K18 P301L Alexa594 fluorescence, heparin fibrillization. Potency, µM (titrated, usually from 57.7 µM), for the others: at the highest dose activity change, negative = decrease. 280,000 tested, 0.93% active. AID 1463; further: potency means the concentration at half of the fitted maximal effect; nearly all actives have a fitted effect of over 55% in size
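Human tau K18 P301L (15 uM unlabeled, 0.24 uM Alexa 594-labeled) in 100 mM sodium acetate pH 7 with 20 uM heparin, 6 hr at 37 C. ThT 30 uM added, 1 hr ambient; Alexa 594 FP and total fluorescence read at 555/632 nm.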
An asterisk follows results filed as active; ? = inconclusive; . = not tested or not shown; ! = repeats disagree; [ ] = dose if it differs, or a comment. This is a sample that favours compounds with a hit; in the whole collection about 5.2% have one here. Unless noted, the call rests on the fitted dose curve; in most records, active means well fitted curve in the direction sought with a large enough effect; inconclusive means small, poorly fitted or top-dose-only effect, or another doubt; inactive means no such curve, though single readings can be large; an effect the other way counts as inactive or inconclusive. Unless noted, on the % scale 0 is the no-effect control and ±100 the full control effect.

SMILES	Tau ThT inhib	Tau FP inhib	Coupling enz	Sfp inh	Tau fluor cs
Nc1ncnc2c1ncn2[C@@H]1O[C@H](COP(=O)(O)CP(=O)(O)OP(=O)(O)O)[C@@H](O)[C@H]1O	6%	-5%	.	56µM*	-4%
[Hg+][c]1ccccc1	.	.	.	0.22µM*	.
CN(C)/C=C1/C(=O)NC(=O)N(CCNc2ncc(C(F)(F)F)cc2Cl)C1=O	16µM*	?	10	-12%	-9%
COC(=O)/C(C)=C\CC12OC(C)(C)C3CC(C=C4C(=O)c5c(OC)c6c(c(CC=C(C)C)c5OC431)OC(C)(CCC=C(C)C)C=C6)C2=O (stereo not given)	28µM*	?	-2	?	-22%
CCCNC(=O)c1c(N)n(Cc2ccco2)c2nc3ccccc3nc12	?	?	-1	?	?
c1cnc(N2CC3(CCNCC3)C2)nc1	.	.	3	-3%	.
COC[C@H]1OC(=O)c2coc3c2[C@@]1(C)C1=C(C3=O)[C@@H]2CCC(=O)[C@@]2(C)C[C@H]1OC(C)=O	14µM*	25µM*	.	35µM*	?
Cc1ccc(-n2ncc(C(=O)N3CCN(c4ccc(Cl)cc4)CC3)c2C2CCN(C(=O)OC(C)(C)C)CC2)c(C)c1	?	1%	.	.	-12%
N#Cc1c(Oc2cccc(OS(=O)(=O)CCCC(F)(F)F)c2)cccc1C(F)(F)F	.	.	-7	20%	.
CCCNC(=O)c1c(N)n(Cc2ccc3c(c2)OCO3)c2nc3ccccc3nc12	?	?	-21	2%	?
O=C(O)CCC(=O)NCCC1=c2ccccc2=N/C1=C\c1c(O)n(Cc2ccc(F)cc2)c(=S)[nH]c1=O	?	-2%	4	35µM*	?
CCOc1cc(/C=C2\C(=O)NC(=O)N(CCc3ccc(F)cc3)C2=O)ccc1O	.	?	2	71µM*	-39%
c1cncc(C2Nc3cccc4cccc(c34)N2)c1	13µM*	?	-15	?	14µM*[quencher]
CC(=O)OCC(N)C(=O)c1ccccc1 (stereo not given)	-2%	3%	1	-11%	0%
O=C(CNC(=O)c1ccc(Cl)cc1)Nc1ccc(Br)cc1C(=O)c1ccccc1	-7%	-10%	4	9%	?
Cc1cc(C=C2C(=O)NC(=O)NC2=O)c(C)n1-c1cccnc1	-13%	-8%	2	-13%	-3%
O=C(CN1CCOCC1)c1ccc2cc[nH]c2c1	?	2%	-1	50µM*	-12%
CCn1c(C)cc(/C=C2\C(=O)NC(=O)N(c3ccccc3C)C2=O)c1C	?	-6%	0	10%	0%
COCCOC(=O)c1c(N)n(Cc2ccco2)c2nc3ccccc3nc12	?	?	6	56µM*	?
Cc1cc(/C=C2\C(=O)NC(=O)N(c3ccc(Cl)cc3)C2=O)c(C)n1-c1sc2c(c1C#N)CCCC2	?	-10%	3	32µM*	-14%
CCCCC/C=C\C/C=C\C/C=C\C/C=C\CCCC(N)=O	-2%	-1%	2	28%	-2%
CC[C@H](C)[C@H](NC(=O)[C@@H](N)Cc1ccc(O)cc1)C(=O)NCC(=O)N[C@@H](CO)C(=O)N[C@@H](CCCN=C(N)N)C(N)=O	.	.	-1	-3%	.
C[C@@H]1CC[C@H]2[C@H](C)[C@H]3CC[C@@]4(O)[C@@H]5CC(=O)[C@H]6CC(=O)CC[C@]6(C)[C@H]5C[C@H]4[C@@H]3CN2C1	.	.	-4	34%	.
O=C(Oc1ccccc1)N1CCC[C@@]2(CCN(C(c3ccccc3)c3ccccc3)C2)C1	.	.	-34*	1%	.
C=CCN1C(=O)/C(=C/c2cc(C)n(-c3cccnc3)c2C)C(=O)NC1=S	22µM*	?	-19	-91%	-19%
SMILES	Tau ThT inhib	Tau FP inhib	Coupling enz	Sfp inh	Tau fluor cs
O=[P+](Cc1ccccc1)Cc1ccccc1	-8%	-3%	2	23%	-5%
NC1=N[C@H](O)[C@H]2C3O[C@]4(O)O[C@H](C(O)[C@@]2(N1)[C@@H]4O)C3(O)CO (stereo not given in full)	-4%	-5%	-2	6%	-8%
O=C(CNC(=O)c1ccccc1)NCC(=O)OCC(=O)c1ccc([N+](=O)[O-])cc1	?	?	0	28µM*	-17%
O=C1CC2OCC=C3CN4CC[C@@]56c7ccccc7N1C5C2C3CC46 (stereo not given in full)	-2%	0%	1	7%	-5%
COc1cc(N2CCOCC2)ccc1/C=C1\C(=O)NC(=O)N(Cc2cccs2)C1=O	?	-1%	3	1%	-14%
O=C1NC(=O)C(=Cc2ccc(-c3ccc(S(=O)(=O)N4CCOCC4)cc3)o2)C(=O)N1	.	.	2	8.9µM*	.
CC(=O)O[C@H]1C[C@H](O[C@H]2[C@@H](O)CC(O[C@H]3[C@@H](O)C[C@H](O[C@H]4CC[C@@]5(C)[C@H](CC[C@@H]6[C@@H]5CC[C@]5(C)[C@@H](C7=CC(=O)OC7)CC[C@]65O)C4)O[C@@H]3C)O[C@@H]2C)O[C@H](C)[C@H]1O[C@@H]1O[C@H](CO)[C@@H](O)[C@H](O)[C@H]1O (stereo not given in full)	.	.	.	11%	.
Cc1nc(-c2ccc(-c3ccc(C(=O)N4CCc5cc6c(cc54)C4(CCN(C)CC4)CO6)cc3)c(C)c2)no1	?	-8%	4	63µM*	-16%
O=C(CCCN1CCC2(CC1)C(=O)N(Cc1cccc(F)c1)CN2c1ccccc1)c1ccc(F)cc1	?	-8%	-2	71µM*	?
Cn1cc(/C=C2\C(=O)NC(=O)N(c3ccccc3)C2=O)c2ccccc21	.	.	0	-15%	.
CCN1C(=O)N(CC)C(=O)C2(Cc3ccccc3N3CCN(c4ccccc4)CC32)C1=O (stereo not given)	?	-12%	-18	71µM*	-7%
Clc1c(Cl)c(Cl)c(Cl)c(Cl)c1Cl	.	.	-1	10%	.
CCN(CC)c1ccc(C=C2C(=O)NC(=S)NC2=O)cc1	?	-7%	-26	3.2µM*	?
C=CCNC(=O)c1c(N)n(CCN2CCOCC2)c2nc3ccccc3nc12	?	8%	-17	-12%	?
O=C(O)c1ccccc1S	?	-14%	3	?	-12%
Cn1c(=O)oc2cc(S(=O)(=O)NCc3cccnc3)ccc21	.	5%	2	79µM*	-3%
CN(CCc1ccc(Cl)c(Cl)c1)[C@H]1CCCC[C@H]1N1CCCC1	-8%	-4%	-2	?	-2%
c1nc[n]([Sn]([CH]2CCCCC2)([CH]2CCCCC2)[CH]2CCCCC2)n1	.	.	1	?	.
CN1C(=O)NC(=O)/C(=C\C=C\c2ccccc2[N+](=O)[O-])C1=O	25µM*	?	-1	18µM*	-22%
CCc1ccc(-c2nc(CN3CCCC(C(=O)NCc4ccc(C)cc4)C3)c(C)o2)cc1 (stereo not given)	?	-3%	.	.	-9%
S=c1[nH]nc(-c2ccn[nH]2)n1-c1ccccc1Cl	-16%	-2%	2	56µM*	-8%
CC(C)CCNC(=O)c1c(N)n(Cc2ccc3c(c2)OCO3)c2nc3ccccc3nc12	?	?	-33*	-11%	?
CNC(=O)Oc1ccc2c(c1)[C@@]1(C)CCN(C)[C@@H]1N2C	-14%	-4%	-44*!	7%	-11%
COC(=O)C1=CO[C@@H](C)[C@@H]2CN3CCc4c([nH]c5cc(OC)ccc45)[C@@H]3C[C@H]12	22µM*	-8%	-28	-3%	?
